Source: PubChem
PHOSPHO1 inh – PubChem AID 1565. inhibition, % at 13.3 µM. recombinant PHOSPHO1, absorbance phosphatase assay. actives 1.1% (n = 290,000); in the data active = inhibition above about 60%
rCAG binder – binders of r(CAG) RNA repeats, primary screen, biochemical, fluorescence; actives 1.3% (n = 370,000); r(CAG) RNA repeat, TO-PRO-1 dye displacement fluorescence; inhibition, % at 3 µM;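 active = inhibition above the plate cutoff, the mean of all test compounds on that plate plus 3 SD, cut at about 35% in these data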;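 also: higher means more dye released from RNA so lower well fluorescence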
APOBEC3G inh – APOBEC3G DNA deaminase inhibitors, primary screen, biochemical, fluorescence, single-stranded DNA substrate, uHTS. DNA dC->dU-editing enzyme APOBEC-3G (Homo sapiens), Q9HC16. recombinant A3G, ssDNA deamination FAM/TAMRA fluorescence. inhibition, % at 20 µM. actives 0.28% (n = 330,000);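 active = inhibition of at least 40% at 20 µM, with no more than 30% in the related APOBEC3A deaminase screen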
aDG glyco up – activators of alpha-DG glycosylation, primary screen, uHTS, Pro5-aDG cells, AlphaScreen; activation, % at 10 µM; alpha-DG glycosylation AlphaScreen (IIH6); 0% Pro5, 100% B10-LARGE cell signal; actives 0.22% (n = 360,000);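 active = activation of at least 8% versus controls, or a plate z-score of at least 8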;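 also: Pro5 are CHO cells carrying HIG-tagged alpha-DG that lacks glycosylation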
A3A deaminase – APOBEC3A ssDNA deaminase inhibitors, primary screen, selectivity assay for APOBEC3G inhibitor project, biochemical, FAM/TAMRA oligo cleavage fluorescence; actives 0.41% (n = 330,000); recombinant A3A, FAM/TAMRA ssDNA deamination fluorescence; inhibition, % at 20 µM; AID 493011, 2011;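 active = at least 40% inhibition at 20 µM here, with at most 30% in a related deaminase screen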
Target sequence (P31941 whole entry, looked up): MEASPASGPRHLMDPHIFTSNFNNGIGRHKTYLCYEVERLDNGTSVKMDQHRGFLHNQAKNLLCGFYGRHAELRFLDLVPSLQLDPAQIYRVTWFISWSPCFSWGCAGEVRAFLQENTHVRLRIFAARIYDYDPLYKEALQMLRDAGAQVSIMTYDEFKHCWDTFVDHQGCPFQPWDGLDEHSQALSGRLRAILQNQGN
ALR H2O2 inh – inhibitors of human ALR sulfhydryl oxidase, primary screen, biochemical, H2O2 detection, HRP-luminol luminescence, single point. FAD-linked sulfhydryl oxidase ALR (Homo sapiens), P55789. purified ALR, DTT oxidation. inhibition, % (test concentration not listed). actives 3.8% (n = 290,000);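 active = mean replicate inhibition above about 79%, with every replicate also reaching it, limit read from the data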
Target sequence (P55789 whole entry, looked up): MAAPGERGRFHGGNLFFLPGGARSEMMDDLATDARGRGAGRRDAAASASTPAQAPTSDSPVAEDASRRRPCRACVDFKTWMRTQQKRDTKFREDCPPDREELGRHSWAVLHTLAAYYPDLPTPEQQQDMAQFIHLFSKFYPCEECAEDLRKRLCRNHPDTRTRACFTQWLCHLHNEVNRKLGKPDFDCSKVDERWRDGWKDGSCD
APOBEC3A confirm – APOBEC3A deaminase inhibitors, retest, confirmation, selectivity assay for APOBEC3G inhibitor project, biochemical, single concentration, fluorescence readout. actives 63% (n = 1,400). recombinant A3A, ssDNA deaminase UDG fluorescence assay. inhibition, % at 20 µM. shares compounds with A3A deaminase;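 active = inhibition reaching a set limit, 80% of the first screen's cutoff, at 20 µM in any replicate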
UDG A3A counter – E. coli UDG inhibitors, confirmation, counter-screen for APOBEC3A inhibitor project, biochemical, single concentration, fluorescence, FAM/TAMRA oligo. shares compounds with A3A deaminase. UDG counterscreen, FAM/TAMRA uracil oligo fluorescence. inhibition, % at 20 µM. 1,000 tested, under 10 active. AID 504714, 2011; call rule not given here
A number is an active result; 0 = inactive; - = not tested or not shown. Sampled rows, rich in hits. Any-hit rate of the full collection: about 5.4%.

SMILES	PHOSPHO1 inh	rCAG binder	APOBEC3G inh	aDG glyco up	A3A deaminase	ALR H2O2 inh	APOBEC3A confirm	UDG A3A counter
O=C(N[C@H](C(=O)N1CCC[C@H]1C(=O)NCCc1ccccc1Cl)c1ccccc1)C1CC1	-	0	-	-	-	-	-	-
N#CC1=C(N)Oc2cc3ccccc3cc2C1c1cccnc1 (configuration not stated)	0	0	0	0	0	0	-	-
COCCn1c(Br)nc2c1c(=O)n(C)c(=O)n2C	0	0	0	0	48	0	0	0
CC(=O)C1=C(C)N(Cc2ccc(F)cc2)C(=S)NC1c1cccc(Br)c1 (configuration not stated)	-	0	-	-	-	-	-	-
O=[N+]([O-])c1ccc2nc(N3CCCC3)sc2c1	0	0	0	0	45	0	55	0
Cc1n(-c2ccccc2)c2ccc(Cl)cc2[n+]1CCO	0	0	0	0	50	0	75	0
COC(=O)c1ccc(NCC(=O)Nc2cc(C)cc(C)c2)cc1	0	0	0	0	50	0	0	-
Cc1cccc(NC(=O)/C(C#N)=C\c2cn(CC(=O)O)c3ccccc23)c1	0	0	0	0	53	0	0	-
O=C(N/N=C/c1cc(Br)c(Br)o1)c1ccc2c(c1)OCCO2	0	0	0	0	76	0	50	0
CCN1C(=NCCOC)N[C@@H](c2cccc(C(F)(F)F)c2)C(C(=O)OC)=C1C	-	0	0	0	45	0	80	0
O=C(CCc1ccccc1)N[C@H]1[C@@H](OC(=O)c2cnccn2)CCC[C@@]12C(=O)N(Cc1ccccc1)c1ccccc12	-	0	-	-	-	-	-	-
CCOC(=O)c1c(NC(=O)c2ccc(N3C(=O)[C@@H]4[C@H](C3=O)[C@H]3C=C[C@@H]4C3)cc2)sc2c1CC(C)CC2 (some centres not stated)	0	0	0	0	91	0	0	0
C[n+]1cccc(C2C(C#N)=C(N)Oc3c2ccc2ccccc32)c1 (configuration not stated)	0	0	0	0	41	0	31	0
CCOC(=O)C1=C(COC(=O)/C=C/c2ccco2)NC(=O)NC1C (configuration not stated)	-	0	0	0	48	0	44	0
O=C(Nc1ccccc1OC(=O)c1ccccc1)c1ccccc1	-	0	-	0	-	-	-	-
Cn1c(-c2sccc2OCc2ccc(Cl)cc2Cl)n[nH]c1=S	0	0	0	0	0	0	-	-
CN1CC[n+]2c(CN3C(=O)c4ccccc4C3=O)csc21	0	0	0	0	51	0	79	0
COc1cc(/C=C/c2cccc[n+]2C)ccc1OCC(=O)Nc1ccccc1C	0	0	0	0	82	0	72	0
COc1ccc(/C=N/N2CCN(c3ccc(Cl)cc3)CC2)cc1	0	0	0	0	0	0	-	-
Cc1[nH]c2ccccc2c1/C=C(\C#N)C(=O)NC(C)c1ccccc1 (configuration not stated)	94	0	0	0	41	0	72	0
O=C(CC1SC2=NCCN2C1=O)Nc1ccccc1 (configuration not stated)	0	0	0	0	0	0	-	-
O=C(N/N=C/c1ccc2c(c1)OCO2)c1ccc(COCC(F)(F)C(F)F)cc1	0	-	0	0	98	0	0	0
COC(=O)[C@@]12CCCCC3=C1N(CCC3)C(=O)[C@H]2CC(=O)N1CCN(C(=O)c2ccco2)CC1	-	0	-	-	-	-	-	-
CCN1C(=NCC2CC2)N[C@@H](c2cccc(C(F)(F)F)c2)C(C(=O)OC)=C1C	0	-	0	0	56	0	67	0
COn1c(-c2ccccc2)nc2c1CCc1nonc1-2	0	-	0	0	54	0	0	0
SMILES	PHOSPHO1 inh	rCAG binder	APOBEC3G inh	aDG glyco up	A3A deaminase	ALR H2O2 inh	APOBEC3A confirm	UDG A3A counter
CC(=O)Nc1nnc(SCC(=O)NCC2CCCO2)s1 (configuration not stated)	86	0	0	0	41	0	40	0
CCSc1nnc(-c2ccco2)n1C	-	0	-	-	-	-	-	-
C[n+]1cccc(C(=O)N/N=C/c2ccc3c(c2)OCO3)c1	0	0	0	0	75	0	69	0
O=C(O)CCn1c(SCc2ccccc2)nc2ccccc21	0	0	0	0	0	0	-	-
CCCCCCCCN1C(=O)[C@@H](CC(=O)NCC23CC4CC(CC(C4)C2)C3)C[C@@]2(C(=O)OC)C1=C[C@H](C(C)(C)C)O[C@@H]2C	-	0	-	-	-	-	-	-
Cc1ccc(-n2c(COc3ccccc3)nnc2SCC(=O)Nc2ccc3c(c2)OCO3)cc1	-	0	-	-	-	-	-	-
CCOc1ccc(-n2c(SCc3nc4ccccc4[nH]3)nnc2-c2cccc(Cl)c2)cc1	-	0	-	-	-	-	-	-
Cc1cc(/C=N/n2cnnc2)c(C)n1-c1ccc(OCc2ccc(Cl)cc2)cc1	0	0	0	0	0	0	-	-
Cc1ccc(/C=C/c2ccc(N(C)C)cc2)[n+](C)c1	0	0	0	0	60	99	67	0
CC(NC(=O)CSc1nnc(CC(=O)Nc2ccc(Cl)c(Cl)c2)n1C)c1ccccc1 (configuration not stated)	95	0	0	0	47	0	48	-
Cc1ccc(CN2CCCCC(NC(=O)c3ccccc3)C2=O)cc1 (configuration not stated)	-	0	-	-	-	-	-	-
CCOC(=O)N1CCC(NC(=O)C2CCCN(C(=O)N3CCOc4ccccc43)C2)CC1 (configuration not stated)	0	0	0	0	54	0	0	0
O=C(Nc1ccccc1Oc1ccccc1)NC1CCCCN(Cc2cccc(Cl)c2)C1=O (configuration not stated)	-	0	-	-	-	-	-	-
CC(C)c1ccc(C2(C)NC(=O)N(CC(=O)N3CCN(C(=O)c4cccs4)CC3)C2=O)cc1 (configuration not stated)	-	0	0	0	48	0	0	0
COC(=O)c1ccc(CNCC(=O)Nc2ccc(C(=O)OC)cc2)cc1	0	0	0	0	0	0	-	-
Cc1ccccc1-c1nc(CS(=O)CC(=O)NC(C)CCc2ccccc2)c(C)o1 (configuration not stated)	0	-	0	0	0	0	-	-
